Experimental findings from PubChem BioAssay are described below.

A short description of test [1]: small molecules captured by biotinylated probe aFSTL3 – biochemical, small-molecule microarray, fluorescence 635/667, stem cell growth factor project, primary screen (AID 1064).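 Further: measures binding of the biotinylated anti-FSTL3 antibody to printed compounds.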 To be noted: higher = more signal.
Test [2] can be described thus: binders from COS7 lysate, DM2A8 probe, primary screen, torsin A project, cell lysate, small-molecule microarray, fluorescence 635/667 (AID 1065). To be noted: higher = more signal, COS7 lysate expressing mutant human TOR1A.
A short description of test [3]: small molecules captured by biotinylated probe aFGF2 – biochemical, small-molecule microarray, fluorescence 635/667, stem cell growth factor project, primary screen (AID 1067).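 Further: measures binding of biotinylated aFGF2 protein to printed compounds on slides; z-score merges feature fluorescence and signal-to-noise across triplicate slides.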 To be noted: higher = more signal.
Test [4] in a line: small molecules captured by biotinylated probe aFGF10 – biochemical, small-molecule microarray, fluorescence 635/667, stem cell growth factor project, primary screen (AID 1071).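 Further: score merges 667 nm spot intensity and signal to noise from triplicate slides.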 To be noted: higher = more signal.
For test [5], the target named is Neurogenic locus notch homolog protein 2 (Homo sapiens) (UniProt Q04721). Kind of test: small molecules binding Notch2 protein – biochemical, small-molecule microarray, 635 nm fluorescence, stem cell growth factors, primary screen (AID 1073). To be noted: higher = more signal.
Chain of Neurogenic locus notch homolog protein 2 (Homo sapiens) (Q04721 whole entry, looked up, canonical isoform): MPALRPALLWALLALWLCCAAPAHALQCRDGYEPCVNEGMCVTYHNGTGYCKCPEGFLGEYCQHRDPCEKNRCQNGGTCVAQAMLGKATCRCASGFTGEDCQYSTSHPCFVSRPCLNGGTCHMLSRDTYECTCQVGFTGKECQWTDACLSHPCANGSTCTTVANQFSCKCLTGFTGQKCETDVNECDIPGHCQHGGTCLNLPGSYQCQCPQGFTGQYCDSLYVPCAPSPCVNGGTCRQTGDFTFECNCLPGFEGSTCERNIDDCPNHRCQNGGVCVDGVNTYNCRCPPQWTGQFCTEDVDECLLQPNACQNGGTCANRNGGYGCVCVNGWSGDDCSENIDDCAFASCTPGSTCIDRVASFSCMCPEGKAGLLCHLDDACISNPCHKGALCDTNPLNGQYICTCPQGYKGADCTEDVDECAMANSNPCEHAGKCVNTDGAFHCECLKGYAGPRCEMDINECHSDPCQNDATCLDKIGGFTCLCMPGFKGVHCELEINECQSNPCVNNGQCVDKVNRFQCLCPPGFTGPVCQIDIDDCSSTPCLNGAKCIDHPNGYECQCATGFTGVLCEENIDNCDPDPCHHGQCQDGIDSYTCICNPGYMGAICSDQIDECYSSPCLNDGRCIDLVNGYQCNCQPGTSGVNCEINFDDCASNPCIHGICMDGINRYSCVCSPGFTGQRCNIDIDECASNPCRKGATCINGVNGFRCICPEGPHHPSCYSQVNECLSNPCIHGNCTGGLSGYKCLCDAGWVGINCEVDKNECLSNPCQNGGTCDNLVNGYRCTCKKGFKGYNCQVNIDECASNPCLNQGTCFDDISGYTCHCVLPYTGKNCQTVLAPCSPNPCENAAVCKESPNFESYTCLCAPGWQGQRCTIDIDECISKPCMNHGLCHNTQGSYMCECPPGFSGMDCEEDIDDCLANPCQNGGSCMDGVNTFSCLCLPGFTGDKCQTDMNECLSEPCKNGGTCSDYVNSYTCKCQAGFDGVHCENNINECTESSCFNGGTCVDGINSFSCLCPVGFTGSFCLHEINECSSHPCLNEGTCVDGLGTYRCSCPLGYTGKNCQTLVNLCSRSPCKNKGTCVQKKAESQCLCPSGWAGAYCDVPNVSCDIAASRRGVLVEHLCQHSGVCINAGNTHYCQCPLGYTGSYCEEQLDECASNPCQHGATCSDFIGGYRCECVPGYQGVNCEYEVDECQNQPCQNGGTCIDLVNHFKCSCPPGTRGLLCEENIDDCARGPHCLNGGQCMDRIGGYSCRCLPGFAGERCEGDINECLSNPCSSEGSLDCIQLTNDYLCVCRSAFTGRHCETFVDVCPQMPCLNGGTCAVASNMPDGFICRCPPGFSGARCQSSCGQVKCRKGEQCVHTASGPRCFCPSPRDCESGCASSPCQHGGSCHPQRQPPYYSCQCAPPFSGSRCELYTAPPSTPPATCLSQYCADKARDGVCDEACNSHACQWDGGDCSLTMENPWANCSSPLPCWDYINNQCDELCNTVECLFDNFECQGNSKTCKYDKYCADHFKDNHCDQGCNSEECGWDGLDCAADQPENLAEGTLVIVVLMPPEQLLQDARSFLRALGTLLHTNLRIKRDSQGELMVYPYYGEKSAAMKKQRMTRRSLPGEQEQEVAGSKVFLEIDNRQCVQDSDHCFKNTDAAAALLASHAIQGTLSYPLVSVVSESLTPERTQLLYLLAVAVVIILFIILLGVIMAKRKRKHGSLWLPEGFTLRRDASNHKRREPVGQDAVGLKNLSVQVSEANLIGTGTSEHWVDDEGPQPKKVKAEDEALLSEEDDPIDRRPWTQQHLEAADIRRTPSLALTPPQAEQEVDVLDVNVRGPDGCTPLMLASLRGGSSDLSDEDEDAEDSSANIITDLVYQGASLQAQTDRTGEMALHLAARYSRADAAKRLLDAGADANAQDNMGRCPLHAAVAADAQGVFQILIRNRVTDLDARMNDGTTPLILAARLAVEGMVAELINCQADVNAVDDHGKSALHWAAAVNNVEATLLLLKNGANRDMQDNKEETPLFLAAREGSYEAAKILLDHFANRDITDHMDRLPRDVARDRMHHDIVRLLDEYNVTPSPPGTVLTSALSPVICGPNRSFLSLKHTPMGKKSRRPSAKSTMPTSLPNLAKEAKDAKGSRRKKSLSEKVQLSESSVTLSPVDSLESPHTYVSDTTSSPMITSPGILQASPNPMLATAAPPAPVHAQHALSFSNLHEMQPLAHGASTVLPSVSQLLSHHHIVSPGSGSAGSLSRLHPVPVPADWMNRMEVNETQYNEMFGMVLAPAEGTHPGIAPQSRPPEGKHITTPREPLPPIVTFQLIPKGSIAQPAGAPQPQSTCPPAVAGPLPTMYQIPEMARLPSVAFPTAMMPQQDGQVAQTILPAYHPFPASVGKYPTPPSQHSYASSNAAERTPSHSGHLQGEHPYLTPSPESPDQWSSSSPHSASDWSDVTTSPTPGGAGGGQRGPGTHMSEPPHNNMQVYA
Test [6] deals with Pro-neuregulin-1, membrane-bound isoform (Homo sapiens) (UniProt Q02297). The test can be described thus: small molecules binding neuregulin-1 protein – biochemical, small-molecule microarray, fluorescence 635/667, psychiatric disease protein project, primary screen (AID 1075).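 Further: score combines 667 nm spot fluorescence with signal to noise.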 To be noted: NRG1 binding, 635 nm fluorescence, higher = more signal.
Chain of Pro-neuregulin-1, membrane-bound isoform (Homo sapiens) (Q02297 whole entry, looked up, the tested form may be a part, canonical isoform): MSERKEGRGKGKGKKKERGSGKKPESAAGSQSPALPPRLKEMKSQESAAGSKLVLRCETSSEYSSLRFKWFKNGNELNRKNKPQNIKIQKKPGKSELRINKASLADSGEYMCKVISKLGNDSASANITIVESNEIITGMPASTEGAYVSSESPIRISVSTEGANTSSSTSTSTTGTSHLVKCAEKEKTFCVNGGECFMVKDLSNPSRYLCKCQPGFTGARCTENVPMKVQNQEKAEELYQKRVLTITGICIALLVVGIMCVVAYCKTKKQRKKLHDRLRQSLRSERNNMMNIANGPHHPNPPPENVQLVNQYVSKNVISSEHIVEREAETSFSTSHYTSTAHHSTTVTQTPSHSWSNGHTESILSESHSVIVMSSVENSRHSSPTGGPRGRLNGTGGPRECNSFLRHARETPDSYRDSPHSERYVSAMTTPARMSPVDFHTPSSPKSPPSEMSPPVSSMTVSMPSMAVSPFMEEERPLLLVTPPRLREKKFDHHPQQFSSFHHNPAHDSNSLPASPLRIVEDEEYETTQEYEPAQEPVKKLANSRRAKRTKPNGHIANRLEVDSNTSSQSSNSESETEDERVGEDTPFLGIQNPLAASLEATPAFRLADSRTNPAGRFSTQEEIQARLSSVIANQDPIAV
Test [7] has as its system Neuregulin-1 EGF-like domain. The test can be described thus: small molecules binding NRG1 EGF domain – biochemical, small-molecule microarray, 635 nm fluorescence, primary screen (AID 1081).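 Further: binding of the protein to compounds printed on small-molecule microarray slides.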 The conditions noted are these: higher = more signal.
Test [8] is described as follows: FRG1 expression reporter modulators in myotubes – cell-based, C2C12 myotubes, firefly/Renilla luciferase, luminescence, FRG1 inhibition for FSHD, primary screen (AID 1084). The conditions noted are these: FRG1 promoter luciferase, higher = more signal, called active from +8 up or from −8 down.
Test [9] in a line: small molecules captured by biotinylated probe aFST – biochemical, small-molecule microarray, fluorescence 635/667, stem cell growth factor project, primary screen (AID 1086).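 Further: score merges 667 nm fluorescence with signal-to-noise of each printed compound spot.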 The conditions noted are these: higher = more signal.
A short description of test [10]: binders of probe aHhip on microarray, primary screen, stem cell growth factor project, biochemical, small-molecule microarray, fluorescence 635/667 (AID 1087).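 Further: score merges spot fluorescence at 667nm with spot signal to noise ratio.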 To be noted: higher = more signal.
Test [11] deals with PRMT1 (protein arginine N-methyltransferase 1). The test can be described thus: small molecules binding arginine methyltransferase PRMT1 – biochemical, small-molecule microarray, 635 nm fluorescence, primary screen (AID 1088).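 Further: binding of Prmt1 protein to compounds spotted on small-molecule microarray slides.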 The conditions noted are these: higher = more signal.
The nature of test [12]: growth effects on S. cerevisiae YJM789 – YJM789 clinical isolate, OD600, 24 h, basal, primary screen (AID 1089).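 Further: growth of clinical yeast isolate S. cerevisiae YJM 789 seeded 1000 cells per well; test concentration not given here.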 To be noted: higher = more signal, called active from +8 up or from −8 down.
Test [13] in a line: S. pombe growth modifiers, basal conditions – strain 972, OD600, 24 h, no modulator, primary screen (AID 1090).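 Further: basal condition with compound alone and no growth modifier present; test concentration not given here.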 To be noted: S. pombe 972 growth, higher = more signal, called active from +8 up or from −8 down.
A short description of test [14]: budding yeast growth modifiers under rapamycin – strain BY4716, OD600, 96 h, primary screen (AID 1091). Further: test concentration not given here. To be noted: S. cerevisiae BY4716 + rapamycin, higher = more signal, called active from +8 up or from −8 down.
Test [15] concerns the target Torsin-1A-interacting protein 2 (Homo sapiens) (UniProt Q8NFQ8). Kind of test: small molecules binding lysate-expressed LULL1 – cell lysate, human LULL1 lysate, 635/667 nm fluorescence, primary screen (AID 1092).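 Further: probe is lysate of COS7 cells overexpressing human LULL1; score merges per-feature 667 nm fluorescence with signal-to-noise.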 The conditions noted are these: small-molecule microarray, hLULL1 lysate binding, 635 nm fluorescence; higher = more signal.
Test [16] can be described thus: optical density change of DRC41 E. coli – strain DRC41, OD650, 24 h, E. coli filamentation project, primary screen (AID 1093).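 Further: MC1000 strain lacking acrAB efflux and sulA so SOS filamentation is blocked; test concentration not given here.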 The conditions noted are these: E. coli DRC41 growth, higher = more signal, called active from +8 up or from −8 down.
Test [17] is described as follows: probe aLefty2 binding to arrayed compounds – biochemical, biotinylated probe, 635/667 nm fluorescence, primary screen (AID 1094).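 Further: score merges spot fluorescence near 667 nm with spot signal-to-noise ratio.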 To be noted: small-molecule microarray, higher = more signal.
Test [18] has as its system Noggin (protein binding on small-molecule microarray). Kind of test: small molecules binding Noggin protein – biochemical, 635/667 nm fluorescence, primary screen (AID 1095).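 Further: score merges 667 nm feature fluorescence with signal to noise over triplicate slides.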 To be noted: 635 nm fluorescence, higher = more signal.
The target of test [19] is Neurogenic locus notch homolog protein 3 (Homo sapiens) (UniProt Q9UM47). The test can be described thus: small molecules binding NOTCH3 protein – biochemical, 635/667 nm fluorescence, primary screen (AID 1096). The conditions noted are these: small-molecule microarray, 635 nm fluorescence, higher = more signal.
A short description of test [20]: probe aEGFR binding to arrayed compounds – biochemical, biotinylated probe, 635/667 nm fluorescence, primary screen (AID 1097).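 Further: probe is a biotinylated anti-EGFR antibody binding compounds printed on slides; score combines fluorescence near 667 nm and signal to noise of each spot.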 The conditions noted are these: small-molecule microarray, higher = more signal.

The source made the active and inactive calls.

Chain of Torsin-1A-interacting protein 2 (Homo sapiens) (Q8NFQ8 whole entry, looked up): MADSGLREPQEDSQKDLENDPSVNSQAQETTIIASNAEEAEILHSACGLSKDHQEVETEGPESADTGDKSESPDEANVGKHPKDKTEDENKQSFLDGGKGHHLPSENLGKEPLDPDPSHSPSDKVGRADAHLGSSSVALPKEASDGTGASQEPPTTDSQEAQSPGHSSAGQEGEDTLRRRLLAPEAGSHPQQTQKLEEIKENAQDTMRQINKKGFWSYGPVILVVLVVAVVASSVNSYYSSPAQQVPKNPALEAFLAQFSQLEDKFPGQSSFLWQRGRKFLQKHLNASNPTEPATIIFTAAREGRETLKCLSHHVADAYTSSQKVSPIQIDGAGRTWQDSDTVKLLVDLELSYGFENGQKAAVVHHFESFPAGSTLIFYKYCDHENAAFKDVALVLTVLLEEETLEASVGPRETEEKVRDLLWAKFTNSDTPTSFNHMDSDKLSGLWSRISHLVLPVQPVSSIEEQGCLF

In the case of `NCCCC[C@@H]1NC(=O)[C@H]2C[C@@H](C(=O)O)[C@@H](c3cccc(OCCO)c3)N2C1=O`, the composite z-score worked out at 1.34 in [1]; 1.57 in test [2]; 0.097 in test [3]; 0.856 in [4]; 1.61 in test [5]; 2.05 in test [6]. Besides, the composite z-score in test [7] was 1.4; in test [9] it was 2.16; in [10], -0.0474; in test [11] it was 1.53; in test [15], 3.33; in test [17] it was 0.781. The results for the composite z-score in test [18], in test [19] and in test [20] were 1.85, 1.02 and 0.703, respectively. In addition, the z-score in [8] is 0.805 (inactive); in test [12], 1.42 (inactive); in test [13] it was -1.66 (inactive); in [14], -0.503 (inactive); in [16], -1.31 (inactive).

Turning to `C=CC[C@@]1(C(=O)O)N=C(c2ccc(OCCCO)cc2)O[C@@H]1c1ccccc1CN=[N+]=[N-]`, the composite z-score was -0.232 in [1]; 0.334 in [2]; -0.0518 in test [3]; 0.744 in test [4]; 0.955 in [5]; 1.79 in [6]. Besides, the composite z-score in [7] was 1.08; in [9], 0.0959; in [10], -0.007; in [11], 0.753; in test [15], 3.34; in test [17] it was 0.0806. In addition, the figures for the composite z-score in test [18], in test [19] and in test [20] were 0.373, 0.942 and 0.0209, respectively. In addition, the z-score is 4 (inactive) in [8]; -1.23 (inactive) in test [12]; -2.27 (inactive) in test [13]; -1.95 (inactive) in test [14]; 0.788 (inactive) in test [16].

In the case of `C=CCC(OC(C)=O)[C@@H]1[C@@H](N(Cc2ccc(-c3cccc(C(F)(F)F)c3)o2)C(=O)Cc2ccc(OC)cc2)c2cc(OCCCO)ccc2N1C(=O)c1ccc2ccccc2n1` (stereo not given in full), the composite z-score in test [1] is 0.0523; in test [2], -0.0913; in [3] it was -0.0922; in test [4], 0.745; in [5], -0.485; in [6], -0.249. Moreover, the composite z-score was -0.433 in test [7]; 0.364 in test [9]; -0.16 in test [10]; -0.538 in test [11]; 0.806 in [15]; -0.0998 in [17]. Also, the composite z-score in test [18] is -0.306; in test [19] it was -0.412; in [20], -0.0828. Further, the z-score in test [8] is 0.312 (inactive); in test [12], 0.195 (inactive); in test [13] it was 0.153 (inactive); in [14], -0.44 (inactive); in test [16] it was -0.555 (inactive).

Consider `C=CC[C@]1(C(=O)OC)N=C(c2ccc(OCCCO)cc2)O[C@H]1c1ccccc1N=[N+]=[N-]`, for which the composite z-score in test [1] came out at 0.638; in test [2], 0.402; in test [3] it was 0.288; in test [4] it was 1.13; in test [5] it was 1.42; in [6], 1.5. Besides, the composite z-score in test [7] is 1.4; in [9] it was 1.03; in test [10] it was 0.33; in [11], 1.54; in test [15] it was 3.36; in test [17] it was 0.529. Further, the composite z-score was 1.41 in [18], 1.08 in test [19] and 0.686 in test [20]. For the same molecule, the z-score in [8] was 3.21 (inactive); in test [12], -0.747 (inactive); in test [13], -0.652 (inactive); in test [14] it was 1.35 (inactive); in [16], -0.225 (inactive).

On to `C=CCNC(=O)[C@H]1[C@@H]2C(=O)O[C@@H](c3ccccc3)[C@@H](c3ccccc3)N2[C@@H](c2ccc(O)cc2)[C@]12C(=O)Nc1ccc(C#CC3=CCCCC3)cc12`, for which the composite z-score in [1] is -0.713; in test [2], 2.01; in test [3] it was -0.0449; in test [4], 0.447; in test [5] it was 0.706; in test [6] it was 0.0212. The composite z-score in test [7] was 1.18; in test [9], -0.166; in [10], 0.199; in [11] it was 1.42; in test [15], 1.54; in test [17] it was 0.384. In addition, the results for the composite z-score in test [18], in test [19] and in test [20] were 1, 0.758 and -0.17, respectively. Also, the z-score in test [8] is -0.195 (inactive); in [12], 1.51 (inactive); in test [13] it was 0.614 (inactive); in test [14], 1.98 (inactive); in test [16], -0.197 (inactive).
